# Compound activity: PubChem BioAssay, National Center for Advancing Translational Sciences (NCATS)
# An excerpt weighted towards active compounds, which were near 10% of everything screened.
# NIH3T3 tox: Cytotoxic Profiling in NIH 3T3 Cell Line of Diverse Libraries Using Quantitative High-Throughput Screening | AID 1345082, 2018 | Potency, µM (doses to about 96.7 µM), for the others: at the highest dose activity change, negative = cytotoxicity, hits mostly inhibitors | hit rate 4.3% among 94,000 | NIH 3T3 viability, CellTiter-Glo ATP luminescence, 48-72 h; note: nearly all actives have a fitted effect of over 55% in size
#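 Mouse fibroblast NIH 3T3 cells, 400 per well, received compound via pintool and were incubated for 48 or 72 hr prior to CellTiter-Glo ATP luminescence measurement.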
# GPT2 inhibitor: Primary qHTS assay for inhibitors of Glutamate pyruvate transaminase 2 (GPT2) | Recombinant GPT2, coupled pyruvate oxidase/HRP Amplex Red fluorescence | Potency, µM (doses to about 57.7 µM), for inactives: at the top dose activity change, negative = inhibition, hits mostly inhibitors | hit rate 0.25% among 100,000 | AID 1671188, 2021; note: nearly all actives have a fitted effect of over 60% in size
# Target sequence (Q8TD30 whole entry, looked up): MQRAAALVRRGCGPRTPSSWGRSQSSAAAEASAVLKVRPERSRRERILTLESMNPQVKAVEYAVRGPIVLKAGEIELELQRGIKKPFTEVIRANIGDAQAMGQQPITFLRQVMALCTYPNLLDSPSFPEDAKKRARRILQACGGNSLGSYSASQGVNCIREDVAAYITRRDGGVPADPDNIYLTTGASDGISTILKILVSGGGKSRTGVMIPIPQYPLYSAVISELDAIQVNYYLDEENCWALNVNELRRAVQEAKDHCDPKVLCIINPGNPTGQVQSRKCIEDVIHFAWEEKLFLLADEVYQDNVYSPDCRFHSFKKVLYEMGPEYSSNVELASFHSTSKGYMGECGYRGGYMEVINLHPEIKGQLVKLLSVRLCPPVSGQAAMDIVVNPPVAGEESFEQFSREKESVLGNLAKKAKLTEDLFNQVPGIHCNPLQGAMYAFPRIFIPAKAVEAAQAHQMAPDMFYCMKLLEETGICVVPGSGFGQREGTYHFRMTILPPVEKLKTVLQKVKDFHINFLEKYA
#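 Recombinant GPT2 (10ng/uL) with 250uM a-KG and 2mM L-alanine, 30 min at room temperature, in HEPES pH 7.5 buffer. Pyruvate detected by pyruvate oxidase/HRP/Amplex Red fluorescence after 30 min in the dark; AOA (50uM) as positive control.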
# HEK293 tox: Cytotoxic Profiling in HEK 293 Cell Line of Diverse Libraries Using Quantitative High-Throughput Screening. HEK 293 viability, ATP luminescence (CellTiter-Glo), 48-72 h. Potency, µM (series often up to 115 µM), for inactives: at the top dose activity change, negative = cytotoxicity, hits mostly inhibitors. hit rate 6.6% among 94,000; note: nearly all actives have a fitted effect of over 60% in size
#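 HEK 293 cells seeded at 250 cells/well were exposed to compound for 48 or 72 hr at 37 degree Celsius. Viability taken as ATP content by CellTiter-Glo luminescence.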
# FLuc inh: Firefly luciferase inhibition profiling of diverse chemical library using quantitative high-throughput screening; Luciferin 4-monooxygenase (Photinus pyralis), P08659; purified P. pyralis luciferase, luminescence, biochemical; Potency, µM (titrated, usually from 115 µM), most hits filed as inhibitors; hit rate 2.5% among 76,000; AID 1347043, 2019; note: nearly all actives have a fitted effect of over 65% in size
#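 Purified P. pyralis luciferase (10nM final) in 50mM Tris acetate pH 7.5, 10mM Mg acetate, 0.01% Tween-20, 0.05% BSA with 10uM D-luciferin and 10uM ATP. Compounds titrated qHTS. Luminescence imaged on CCD.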
# NPR1 antag: Natriuretic polypeptide receptor (hNpr1) antagonism - Primary qHTS | Potency, µM (series often up to 46.3 µM), without a hit: at the top dose activity change, negative = inhibition, hits mostly inhibitors | Atrial natriuretic peptide receptor 1 (Homo sapiens), P16066 | AID 1347048, 2019 | hit rate 1.6% among 76,000 | HEK293 hNpr1 GloSensor cGMP, ANP-stimulated luminescence; calls by dose curve; note: nearly all actives have a fitted effect of over 60% in size
#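 Compound pre-incubated 30 min at room temperature on GloSensor-loaded HEK293 cells stably carrying hNpr1 and the pGS-40F cGMP biosensor. Stimulation uses hNppA at 0.1 nM final; luminescence is taken at baseline and 20 min post-agonist.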
# * = called active by the depositor; i = inactive; ? = inconclusive; · = no result given; [ ] = dose if it differs, or a comment. Unless noted, calls come from the whole dose curve; as a rule, active = well fitted curve in the direction sought with a large enough effect; inconclusive = small, poorly fitted or top-dose-only effect, or another doubt; inactive = no such curve, though single readings can be large; an effect the other way counts as inactive or inconclusive. % is set by controls: 0 for no effect and ±100 for the full control effect; potency is the fitted concentration of half-maximal effect.
SMILES,NIH3T3 tox,GPT2 inhibitor,HEK293 tox,FLuc inh,NPR1 antag
CC(C)c1nc(-c2ccc(OC3CCN(C(=O)Cc4c[nH]c5ccccc45)C3)cc2)no1 (configuration not stated),?,3%,?,i,?
FC(F)(F)c1ccc(CNc2cc(Cl)nc3ccnn23)cc1,?,-7%[88.5 µM],?,i,-38%[70.6 µM]
O=C1NCN(Cc2ccc(Cl)cc2)C12CCN(Cc1ccc(C(F)(F)F)cc1)CC2,?,0%,40µM*,i,-21%
CN(Cc1ccccc1)c1ncccc1CNC(=O)Nc1ccccc1F,-18%,0%,-28%,i,4%
O=C(Nc1cccnc1)c1ccc2c(c1)OCCN(c1cccc(OC(F)(F)F)c1)C2,?,2%[88.5 µM],28µM*,i,?
O=C(Nc1ccc(Cl)cc1F)c1ccccc1O,·,2%,·,·,·
COc1ccc(-c2cc(-c3cccc(OC)c3OC)cn3cncc23)cc1,?,-1%[88.5 µM],89µM*,?,0%[70.6 µM]
CN(Cc1ccco1)C(=O)c1ccc(-c2ccc(N3CCCCCC3)nc2)cc1,?,i,40µM*,?,?
CS(=O)(=O)c1ccc(CNC[C@H]2COCc3nc4cc(F)ccc4n32)cc1,?,-7%[88.5 µM],?,i,-29%[70.6 µM]
COc1ccc(-c2ccc3c(c2)C(=O)N2CC[C@H](NC(=O)NC4CCCCC4)[C@H]2C(=O)N3)cc1,-12%,0%,i,i,3%
CC(C)CNC(=O)C(NC(=O)c1ccccc1Cl)C1CCN(C(=O)c2ccccc2F)CC1 (configuration not stated),-6%,-12%,3%,i,-2%
Cc1ccc(-c2cc(N3CCCN(C(=O)c4ccc5c(c4)OCO5)CC3)n[nH]2)cc1C,?,?,?,i,-16%
COc1ccc(CNC(=O)C2CCN(Cc3ccccc3-c3ccccc3F)CC2)cc1,?,·,45µM*,·,·
O=C(NCc1ccc2c(c1)OCO2)c1nc2cccnc2n(Cc2ccccc2)c1=O,?,2%,79µM*,·,·
O=C(NCc1nnc2c(-c3nc(C4CC4)no3)cccn12)c1cc(Cl)ccc1F,-14%,i,?,i,-1%
COCCOc1ccc2c(n1)CCN(C(=O)c1ccc(OC)cc1)C2,-10%,0%,5%,i,2%
COc1ccccc1-c1[nH]nc2ncc(CNc3ccccn3)nc12,?,i,?,i,-8%[70.6 µM]
COCCN1CC2(CCC1=O)CCN(C(=O)C1CC=CCC1)CC2 (configuration not stated),-2%,-1%,3%,i,2%
CC(=O)Nc1ccc(S(=O)(=O)Nc2ccc3n(c2=O)C[C@H]2C[C@@H]3CN(C(=O)NC3CCCCC3)C2)cc1,i,i,5%,i,-1%
COc1cc(OC)cc(C(=O)N2CCC(c3n[nH]c(=O)n3Cc3ccc(F)cc3)CC2)c1,18µM*,1%,1%,i,0%
O=C(c1ccncc1)N1CCC(CCOc2ccc(F)cc2)C1 (configuration not stated),?,-1%,?,i,-21%
Cc1ccc(C(=O)NC[C@@H]2CC[C@H]3C[C@@H]2C3(C)C)cc1,?,i,?,i,6%[70.6 µM]
COCCNC[C@@H]1C=C(C)[C@H](Cc2nnc(-c3ccc(N(C)C)cc3)o2)C[C@H]1C(C)C,40µM*,-6%[88.5 µM],25µM*,i,-1%[70.6 µM]
NC(=O)c1cccc(-c2cc(-c3ccncc3)c3cncn3c2)c1,35µM*,-16%[88.5 µM],?,i,2%[70.6 µM]
C#CCNC(=O)c1cc(-c2ccc(Cl)cc2)nc2c1cnn2C,?,-13%[88.5 µM],89µM*,·,·
